Source: PubChem BioAssay AID624330 (Southern Research Specialized Biocontainment Screening …, 2012)
In all, about 340,000 compounds went through this assay and about 2,100 (0.62%) were called active.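 The calls were made as follows: active = first-screen hits whose inhibition reached a set limit at any dose in the follow-up dose series; inconclusive = inhibition above the set first-screen limit but never retested; inactive = the rest.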 The list is a sample of the results. Potency and affinity values are given separately.

Biological target: Rac GTPase-activating protein 1 (Homo sapiens) (UniProt Q9H0H5)
Experiment: MgcRacGAP GTPase-activating activity inhibitors, confirmation, biochemical, ADP Hunter fluorescence, primary and confirmatory (AID 624330);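 also: fluorescence reports GDP produced by GAP-driven GTP hydrolysis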
Conditions: MgcRacGAP-stimulated Rac1 GTP hydrolysis, at 30 µM, stronger effect = higher value, GST-tagged Rac1 F28L mutant substrate

Sequence of Rac GTPase-activating protein 1 (Homo sapiens) (Q9H0H5 whole entry, looked up): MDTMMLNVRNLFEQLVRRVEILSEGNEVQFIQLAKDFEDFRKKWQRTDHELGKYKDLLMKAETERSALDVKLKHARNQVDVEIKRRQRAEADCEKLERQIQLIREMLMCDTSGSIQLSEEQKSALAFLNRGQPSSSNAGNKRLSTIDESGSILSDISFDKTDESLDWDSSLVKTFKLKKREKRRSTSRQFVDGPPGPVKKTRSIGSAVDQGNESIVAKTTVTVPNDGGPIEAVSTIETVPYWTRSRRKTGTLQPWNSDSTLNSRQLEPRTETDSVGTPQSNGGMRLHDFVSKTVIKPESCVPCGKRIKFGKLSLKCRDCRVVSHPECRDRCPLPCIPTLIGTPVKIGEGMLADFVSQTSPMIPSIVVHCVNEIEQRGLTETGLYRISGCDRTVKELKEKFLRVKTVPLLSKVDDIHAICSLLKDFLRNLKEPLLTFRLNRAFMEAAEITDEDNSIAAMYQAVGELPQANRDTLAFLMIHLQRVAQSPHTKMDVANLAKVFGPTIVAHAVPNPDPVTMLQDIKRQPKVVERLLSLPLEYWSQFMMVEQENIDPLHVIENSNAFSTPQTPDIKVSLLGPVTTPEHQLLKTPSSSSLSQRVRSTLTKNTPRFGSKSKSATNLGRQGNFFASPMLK

inhibition, inactive:
CCOc1ccc(NC(=O)CN2CCN(CC(=O)Nc3ccc(C(=O)OC)cc3)CC2)cc1 6.74%
C/C(=N\NC(=O)Cn1nc(C)c([N+](=O)[O-])c1C)c1ccc(Cl)s1 5.29%
COC(=O)c1scc2c(=O)cc(C(F)(F)F)[nH]c12 6.18%
Cc1cc(OCC(=O)N(C(C)C)C(C)C)cc(C)c1Br 7.37%
COc1cc(/C=N/N2CCN(Cc3ccc(C)cc3)CC2)cc(OC)c1O 25.8%
COc1ccccc1N1CCN(/N=C(\C)c2ccc(O)cc2)CC1 8.49%
COc1ccccc1N1CCN(/N=C(\C)c2ccccc2O)CC1 9.26%
COc1ccc(/C=N/N2CCN(c3ccccc3OC)CC2)cc1OC 1.46%
COc1ccc(/C=N/N2CCN(c3ccccc3OC)CC2)cc1Br 5.46%
COc1ccc(/C=N/N2CCN(C)CC2)cc1OC 4.11%
CC(=O)Oc1ccc(/C(C)=N/N2CCN(Cc3ccc(C)cc3)CC2)cc1 -1.21%
COc1ccc(/C=N/N2CCOCC2)cc1O 6.98%
COc1ccc(-c2cc([C@H]3[C@H]4C=CC[C@@H](C)[C@@H]4C(=O)N3Cc3ccccc3)ccc2F)cc1 4.49%
CCC(C)N(C(=O)COC(=O)c1ccc(=O)n(Cc2ccccc2)n1)C1CCS(=O)(=O)C1 (centres undefined) 2.85%
CSc1nc(C(=O)N2CCc3c([nH]c4ccccc34)C2c2ccccn2)cs1 (centres undefined) 3.69%
CCCCNC(=O)Cn1c(=O)c2c(ncn2CCC(C)C)n(Cc2ccccc2)c1=O 6.76%
CCOC(=O)/C=C1\SCC(=O)N1CC(=O)NC(c1ccccc1)c1ccccc1 5.26%
CN(CC(=O)Nc1cccc(F)c1)C(=O)CSc1ccccc1 1.63%
COc1ccccc1N1CCN(/N=C/c2cccc(O)c2)CC1 10.5%
COc1ccccc1N1CCN(/N=C/c2cc(OC)c(OC)c(OC)c2)CC1 -2.37%
COc1ccccc1N1CCN(/N=C\c2ccccc2)CC1 -17.8%
COc1ccccc1N1CCN(/N=C/c2cccc(OC)c2O)CC1 -28.4%
CC1CCCCC1NC(=O)CSc1nnc(CC(=O)Nc2ccccc2F)n1C (centres undefined) 5.96%
O=C(C[C@@H]1C/C=C/CC[C@@H](Cc2ccc(F)cc2)C(=O)OCCNC1=O)N[C@H](CO)Cc1ccccc1 3.03%
COCC1CCN(Cc2cn(C)nc2-c2cccc(Cl)c2)C1 (centres undefined) 1.3%
O=C(CCc1nnc2ccc(NCc3ccc(F)cc3)nn12)NC1CCCC1 12.4%
CC(C)C(=O)N(Cc1ccc2c(c1)OCO2)Cc1ccccn1 7.22%
c1ccc(CNCc2ccc3c(c2)OCO3)nc1 4.13%
O=C(CN1CCCc2ccccc21)Nc1cccc(S(=O)(=O)N2CCCC2)c1 9.73%
CNCc1c(C)nn(-c2ccccc2)c1C 8.94%
CCn1ccnc1CN(C)Cc1nc(-c2ccccc2)no1 -3.37%
CC(=O)Nc1ccc(NC(=O)CSCc2ccccc2Cl)cc1 10.3%
C/C(=N\NC(=O)CSCc1ccccc1Cl)c1cccc(NC(=O)c2ccccc2)c1 4.95%
Cc1ccccc1Nc1nc(N)nc(COC(=O)c2ccc3c(c2)OCCO3)n1 12.6%
O=C(Nc1ccccc1C(=O)Nc1ccc(F)cc1)c1ccco1 6.4%
CCOc1ccc(S(=O)(=O)N2CCN(C(=O)c3ccc(C)c(S(=O)(=O)N4CCOCC4)c3)CC2)cc1 5.86%
COc1ccc(CN2CCN(C(=O)CC(C)C)CC2)cc1 26.1%
COc1cc(OC)c(OC)cc1CN1CCN(C(=O)CC(C)C)CC1 12.8%
COc1ccc(C(=O)N2CCN(Cc3cc(OC)c(O)c(OC)c3)CC2)cc1OC 18.5%
COc1ccc(CN2CCN(C(=O)CC(C)C)CC2)cc1Br 26.2%
COc1ccc(C(=O)N2CCN(C(=O)CC(C)C)CC2)cc1OC -1.21%
CCOc1cc(CN2CCCCCC2)ccc1OC 25.5%
C=CCN1C(=O)c2ccc(C(=O)N(C)CC(=O)Nc3ccccc3Cl)cc2C1=O -7.53%
CCOC(=O)c1ccc(NC(=O)c2nc[nH]c2C(=O)NCCCNC(=O)c2[nH]cnc2C(=O)Nc2ccc(C(=O)OCC)cc2)cc1 -0.79%
COc1ccc(N=Cc2c(O)c3ccccc3oc2=O)cc1 10.7%
COC(=O)c1ccccc1NC(=S)NC(=O)COc1ccccc1Cl 2.61%
CCOc1ccc(-n2c(-c3ccco3)n[nH]c2=S)cc1 15.8%
O=C(COC(=O)c1cccs1)NCCc1ccc(F)cc1 4.76%
CC1CC(C)(C)N(C(=O)CN2C(=O)c3ccccc3C2=O)c2ccccc21 (centres undefined) 2.35%
CC1CC(C)(C)N(C(=O)CN2C(=O)CCC2=O)c2ccccc21 (centres undefined) -0.11%
Cc1ccc2c(c1)C(C)CC(C)(C)N2C(=O)NC1CCCCC1 (centres undefined) 3.06%
CN1CCN(CC(=O)N2c3ccccc3C(C)(c3ccccc3)CC2(C)C)CC1 (centres undefined) 10.3%
CCN(CC)C(=O)[C@H]1C[C@H](CC(=O)NCCCN(C)C)C(=O)N2CCc3c([nH]c4ccc(Cl)cc34)[C@]12C 4.62%
O=C(NCc1ccccn1)C12CC3CC(CC(C3)C1)C2 3.08%
O=C(NCc1ccccn1)NC12CC3CC(CC(C3)C1)C2 1.18%
COc1cc(OC)c(OC)cc1/C=C1/C(=O)N=C(N)N1C 0.61%
CC(NC(=O)/C=C/c1ccco1)c1nc2ccccc2n1Cc1ccccc1F (centres undefined) -6.08%
O=c1c(-c2ccco2)[n+]([O-])c2ccccc2n1OCc1ccccc1 2.31%
O=C(CNCc1ccccc1Cl)Nc1ccccc1N1CCCCC1 28.3%
Cc1c(Cl)cccc1NC(=O)CNCc1ccccc1F 5.19%
CCCCn1c(N)c(N(CCOC)C(=O)CSCc2ccc(C)cc2)c(=O)[nH]c1=O 3.5%
Cc1ccc(NC(=O)CN(C)S(=O)(=O)c2cccs2)cc1C 2.54%
CCN=C1S/C(=C\c2sccc2C)C(=O)N1CC 8.79%
CC(C(=O)Nc1ccc2c(c1)OCO2)N(C)CC(=O)Nc1ccccc1Cl (centres undefined) 6.56%
CSc1ccccc1C(=O)NCc1ccc2c(c1)OCO2 3.84%
COc1ccc2c(c1)[nH]c1c(=O)n(/N=C/c3ccc(OC)c(COc4ccccn4)c3)cnc12 6.37%
CC(C)N1C(=O)S/C(=C\c2ccc(-c3ccc(Cl)c(C(=O)O)c3)o2)C1=O 14.4%
CC(C)N1C(=O)S/C(=C/c2ccc(Sc3nc4ccccc4[nH]3)o2)C1=O 12.6%
CCc1nc2ccccc2c(=O)n1NC(=O)c1c(O)c2ccccc2n(CC)c1=O 11.3%
CCn1c(COc2ccc(Cl)cc2)nnc1SCC(=O)Nc1ccc2c(c1)OCCO2 9.81%
COc1ccc(/C=C2/SC(c3ccc(C)cc3)=NC2=O)cc1OC 11.7%
COc1ccc(/C=C2\SC(c3ccc(C)cc3)=NC2=O)cc1OC -0.09%
COc1ccc(/C=C2\SC(N)=NC2=O)cc1 3.78%
O=C(CN1C(=O)S/C(=C\c2ccc(O)cc2)C1=O)c1ccccc1 2.23%
COc1ccc(C2=NN(c3ccccc3)C(=O)/C2=C\c2ccc(O)c(OC)c2)cc1 4.88%
COc1cc(/C=C2\SC(N)=NC2=O)ccc1OCC(=O)Nc1ccccc1C 1.31%
COc1cc(/C=C2/SC(=S)N(Cc3ccccc3)C2=O)ccc1O 11.1%
NC1=NC(=O)C(=Cc2ccccc2)S1 -0.93%
COc1ccc(N2CC(C(=O)Nc3nnc(SCC(=O)N4CCOCC4)s3)CC2=O)cc1 (centres undefined) 10.3%
CCCn1c(SCC(=O)Nc2cc(Cl)ccc2OC)nc(O)cc1=O 4.2%
CCOC(=O)C(CC)Sc1nc2c(c(=O)[nH]c(=O)n2C)n1C/C=C(/C)Cl (centres undefined) 13.4%
CCc1cccc(NC(=O)CSc2nnc(Cc3ccc(OC)cc3)c(=O)[nH]2)c1 6.26%
CC(=O)c1cccc(Nc2cc(C)nc3c(C)cc(C)cc23)c1 11%
CC(=O)Nc1cccc2c1C(=O)N(c1ccccc1C)C2=O 9.72%
Cc1ccnc(NC(=O)Cn2c(=O)oc3ccccc32)c1 6.21%
Cn1cccc1/C=C1\SC(=O)N(c2ccc(O)cc2)C1=O 0.13%
Cc1ccc(NC(=O)CN2C(=O)S/C(=C\c3cccn3C)C2=O)cc1 2.72%
N/C(Cc1cccs1)=N\OC(=O)COc1ccc(Br)cc1 0.69%
CN(CC(=O)NCc1ccc(F)cc1)Cc1cccc(Cl)c1 5.16%
CSc1ccc(CN(C)CC(=O)NCc2ccccc2)cc1 4.61%
COc1ccc(CNC(=O)CN(C)Cc2ccc(SC)cc2)cc1 9.14%
COc1ccc(CNC(=O)CCOc2ccc(C(C)(C)C)cc2)cc1 4.83%
Cc1cccc(NC(=O)C2(C)CC3c4ccccc4C2c2ccccc23)c1C (centres undefined) 4.55%
CC(C)(C)OC(=O)N[C@@H](Cc1ccccc1)C(=O)NCC1CCC(C(=O)N[C@@H](CC(=O)O)C(=O)O)CC1 (some centres undefined) -2.85%
